# Where “and” joins values, the source holds several entries; their conditions need not be identical. Equal entries are not always repeated. About 2,000 (36%) of roughly 5,500 compounds were called active. Not shown: some 18% with an inconclusive outcome. No stated cut-off is given here; in the data, active means normalized growth mostly below about 0.91 (no sharp cut-off); inconclusive means no clear call, values can overlap the other calls; inactive means mostly above about 0.92. This is one part of the list.
# Experiment: chemical genetic growth profiling, strain panel (AID 1159580);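 further: tested at 20 µM; growth read once vehicle control cultures reached saturation at 30 °C; 1 = growth at the plate median or of vehicle wells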
# Conditions: S. cerevisiae deletion strains, growth OD
structure (smiles),measurement,setting,value
O=C(O)CCC(=O)c1ccc(-c2ccccc2)cc1,normalized growth,"locus YAL013W, strain DEP1, stronger effect = lower value",0.985 (inactive)
same,normalized growth,"locus YAL021C, strain ccr4, stronger effect = lower value",1.01 (inactive)
same,normalized growth,"locus YAL026C, strain drs2, stronger effect = lower value",0.976 (inactive)
same,normalized growth,"locus YAL030W, strain snc1, stronger effect = lower value",0.991 (inactive)
same,normalized growth,"locus YBL061C, strain skt5, stronger effect = lower value",0.989 (inactive)
same,normalized growth,"locus YBR009C, strain hhf1, stronger effect = lower value",0.998 (inactive)
same,normalized growth,"locus YBR021W, strain FUR4, stronger effect = lower value",0.964 (inactive)
same,normalized growth,"locus YBR023C, strain chs3, stronger effect = lower value",0.983 (inactive)
same,normalized growth,"locus YBR171W, strain sec66, stronger effect = lower value",0.983 (inactive)
same,normalized growth,"locus YBR229C, strain ROT2, stronger effect = lower value",0.986 (inactive)
same,normalized growth,"locus YBR231C, strain swc5, stronger effect = lower value",0.981 (inactive)
same,normalized growth,"locus YBR279W, strain paf1, stronger effect = lower value",0.975 (inactive)
same,normalized growth,"locus YCL011C, strain gbp2, stronger effect = lower value",1 (inactive)
same,normalized growth,"locus YCL016C, strain dcc1, stronger effect = lower value",0.999 (inactive)
same,normalized growth,"locus YCL029C, strain bik1, stronger effect = lower value",0.934 (inactive)
same,normalized growth,"locus YCL069W, strain vba3, stronger effect = lower value",0.983 (inactive)
same,normalized growth,"locus YCR088W, strain abp1, stronger effect = lower value",1.01 (inactive)
same,normalized growth,"locus YDL005C, strain med2, stronger effect = lower value",0.991 (inactive)
same,normalized growth,"locus YDL035C, strain GPR1, stronger effect = lower value",0.989 (inactive)
same,normalized growth,"locus YDL040C, strain nat1, stronger effect = lower value",0.986 (inactive)
same,normalized growth,"locus YDL074C, strain BRE1, stronger effect = lower value",0.957 (inactive)
same,normalized growth,"locus YDL101C, strain DUN1, stronger effect = lower value",0.959 (inactive)
same,normalized growth,"locus YDL134C, strain PPH21, stronger effect = lower value",0.972 (inactive)
same,normalized growth,"locus YDL185W, strain tfp1, stronger effect = lower value",0.962 (inactive)
same,normalized growth,"locus YDL192W, strain arf1, stronger effect = lower value",0.971 (inactive)
same,normalized growth,"locus YDR001C, strain nth1, stronger effect = lower value",0.982 (inactive)
same,normalized growth,"locus YDR069C, strain doa4, stronger effect = lower value",0.986 (inactive)
same,normalized growth,"locus YDR101C, strain arx1, stronger effect = lower value",0.964 (inactive)
same,normalized growth,"locus YDR137W, strain rgp1, stronger effect = lower value",0.793 (active)
same,normalized growth,"locus YDR150W, strain NUM1, stronger effect = lower value",0.99 (inactive)
same,normalized growth,"locus YDR159W, strain sac3, stronger effect = lower value",1.02 (inactive)
same,normalized growth,"locus YDR162C, strain NBP2, stronger effect = lower value",0.986 (inactive)
same,normalized growth,"locus YDR195W, strain ref2",0.929 (inactive)
same,normalized growth,"locus YDR297W, strain sur2, stronger effect = lower value",0.99 (inactive)
same,normalized growth,"locus YDR318W, strain mcm21, stronger effect = lower value",0.963 (inactive)
same,normalized growth,"locus YDR334W, strain swr1, stronger effect = lower value",0.977 (inactive)
same,normalized growth,"locus YDR335W, strain msn5, stronger effect = lower value",0.953 (inactive)
same,normalized growth,"locus YDR388W, stronger effect = lower value",0.958 (inactive)
same,normalized growth,"locus YDR392W, strain spt3, stronger effect = lower value",1.02 (inactive)
same,normalized growth,"locus YDR502C, strain sam2, stronger effect = lower value",0.987 (inactive)
same,normalized growth,"locus YEL003W, strain gim4, stronger effect = lower value",0.954 (inactive)
same,normalized growth,"locus YEL037C, strain rad23, stronger effect = lower value",0.97 (inactive)
same,normalized growth,"locus YEL061C, strain CIN8 (second series), stronger effect = lower value",0.978 (inactive)
same,normalized growth,"locus YEL061C, strain CIN8, stronger effect = lower value",0.998 (inactive)
same,normalized growth,"locus YER015W, strain faa2, stronger effect = lower value",0.991 (inactive)
same,normalized growth,"locus YER016W, strain bim1, stronger effect = lower value",0.995 (inactive)
same,normalized growth,"locus YER110C, stronger effect = lower value",0.973 (inactive)
same,normalized growth,"locus YER111C, strain swi4, stronger effect = lower value",0.988 (inactive)
same,normalized growth,"locus YER155C, strain BEM2 (second series), stronger effect = lower value",0.958 (inactive)
same,normalized growth,"locus YER155C, strain BEM2, stronger effect = lower value",0.986 (inactive)
same,normalized growth,"locus YER167W, strain BCK2, stronger effect = lower value",0.987 (inactive)
same,normalized growth,"locus YFR010W, strain ubp6, stronger effect = lower value",0.986 (inactive)
same,normalized growth,"locus YGL078C, strain dbp3, stronger effect = lower value",0.842 (active)
same,normalized growth,"locus YGL086W, strain mad1, stronger effect = lower value",0.985 (inactive)
same,normalized growth,"locus YGL167C, strain pmr1, stronger effect = lower value",0.969 (inactive)
same,normalized growth,"locus YGL173C, strain kem1, stronger effect = lower value",0.965 (inactive)
same,normalized growth,"locus YGL227W, strain vid30, stronger effect = lower value",1 (inactive)
same,normalized growth,"locus YGL240W, strain doc1, stronger effect = lower value",0.929 (inactive)
same,normalized growth,"locus YGL248W, strain PDE1, stronger effect = lower value",0.98 (inactive)
same,normalized growth,"locus YGL253W, strain hxk2, stronger effect = lower value",0.972 (inactive)
same,normalized growth,"locus YGR078C, strain PAC10, stronger effect = lower value",0.96 (inactive)
same,normalized growth,"locus YGR135W, strain pre9, stronger effect = lower value",0.946 (inactive)
same,normalized growth,"locus YGR229C, strain SMI1, stronger effect = lower value",0.986 (inactive)
same,normalized growth,"locus YGR252W, strain gcn5, stronger effect = lower value",0.861 (inactive)
same,normalized growth,"locus YHR013C, strain ard1, stronger effect = lower value",1 (inactive)
same,normalized growth,"locus YHR027C, strain rpn1, stronger effect = lower value",1 (inactive)
same,normalized growth,"locus YHR030C, strain SLT2, stronger effect = lower value",0.994 (inactive) and 0.66 (active)
same,normalized growth,"locus YHR079C, strain IRE1 (second series), stronger effect = lower value",0.947 (inactive)
same,normalized growth,"locus YHR079C, strain IRE1, stronger effect = lower value",0.739 (active)
same,normalized growth,"locus YHR094C, strain hxt1, stronger effect = lower value",0.984 (inactive)
same,normalized growth,"locus YHR129C, strain ARP1, stronger effect = lower value",0.988 (inactive)
same,normalized growth,"locus YHR142W, strain chs7, stronger effect = lower value",0.94 (inactive)
same,normalized growth,"locus YHR200W, strain rpn10, stronger effect = lower value",0.975 (inactive)
same,normalized growth,"locus YIL066C, strain RNR3, stronger effect = lower value",0.973 (inactive)
same,normalized growth,"locus YIL073C, strain SPO22, stronger effect = lower value",0.948 (inactive)
same,normalized growth,"locus YIL125W, strain kgd1, stronger effect = lower value",0.967 (inactive)
same,normalized growth,"locus YIR030C, strain dcg1, stronger effect = lower value",0.974 (inactive)
same,normalized growth,"locus YJL092W, strain hpr5, stronger effect = lower value",0.998 (inactive)
same,normalized growth,"locus YJL095W, strain BCK1 (second series), stronger effect = lower value",0.997 (inactive)
same,normalized growth,"locus YJL095W, strain BCK1, stronger effect = lower value",0.971 (inactive) and 0.676 (active)
same,normalized growth,"locus YJL115W, strain asf1, stronger effect = lower value",0.981 (inactive)
same,normalized growth,"locus YJL129C, strain trk1, stronger effect = lower value",0.915 (inactive)
same,normalized growth,"locus YJL134W, strain LCB3, stronger effect = lower value",0.99 (inactive)
same,normalized growth,"locus YJL154C, strain vps35, stronger effect = lower value",0.996 (inactive)
same,normalized growth,"locus YJL164C, strain tpk1, stronger effect = lower value",0.996 (inactive)
same,normalized growth,"locus YJL166W, strain qcr8, stronger effect = lower value",0.976 (inactive)
same,normalized growth,"locus YJL168C, strain set2, stronger effect = lower value",0.972 (inactive)
same,normalized growth,"locus YJL187C, strain SWE1 (second series), stronger effect = lower value",0.948 (inactive)
same,normalized growth,"locus YJR043C, strain POL32, stronger effect = lower value",0.937 (inactive)
same,normalized growth,"locus YJR066W, strain TOR1, stronger effect = lower value",0.706 (active)
same,normalized growth,"locus YJR075W, strain HOC1, stronger effect = lower value",0.963 (inactive)
